Of roughly 8,800 targets only a part is listed; those with a hit were picked by preference. About 0.5% of all pairs of compound and target were hits. A number with no mark means an inactive call.
What was measured:
Assay in all cases: log2 fold change, soluble protein after heating vs DMSO (PISA); higher = thermal stabilisation; K562 lysate, 10 uM; active = over 0.2 and 3.5 SD of the protein, either way, in both replicates (recomputed)
nilotinib = compound: Cc1cn(-c2cc(NC(=O)c3ccc(C)c(Nc4nccc(-c5cccnc5)n4)c3)cc(C(F)(F)F)c2)cn1 [nilotinib]
Summary of the method: (§1)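 Values give the log-two fold change in thermal stability against solvent controls, from duplicates. Crude K562 extract at 1 mg/mL protein, made by dounce homogenisation in PBS pH 7.4 with 1 mM MgCl2, was treated with 10 μM compound for 30 min. After 3 min heating across 48°C-58°C, aliquots were pooled, adjusted to 0.5% NP-40 at 4°C and centrifuged at 21,000xg for 90 min. The supernatant was measured by TMTpro 16plex LC-MS/MS with channel sums equalised.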

[1] = compound: Cc1nc(Nc2n[nH]c3c2CN(C(=O)N[C@H](CN(C)C)c2ccccc2)C3(C)C)c2sccc2n1
Summary of the method: as §1

dasatinib = compound: Cc1nc(Nc2ncc(C(=O)Nc3c(C)cccc3Cl)s2)cc(N2CCN(CCO)CC2)n1 [dasatinib]
Summary of the method: as §1

[2] = compound: Cc1ncc(-c2ccnc(Nc3ccc(S(C)(=O)=O)cc3)n2)n1C(C)C
Summary of the method: as §1

[3] = compound: Cn1cc(-c2ccc3c(c2)CCN3C(=O)Cc2cccc(C(F)(F)F)c2)c2c(N)ncnc21
Summary of the method: as §1

quisinostat = compound: Cn1cc(CNCC2CCN(c3ncc(C(=O)NO)cn3)CC2)c2ccccc21 [quisinostat]
Summary of the method: as §1

tipifarnib = compound: Cn1cncc1[C@@](N)(c1ccc(Cl)cc1)c1ccc2c(c1)c(-c1cccc(Cl)c1)cc(=O)n2C [tipifarnib]
Summary of the method: as §1

[4] = compound: NC(=O)Nc1cc(-c2cccc(F)c2)sc1C(=O)N[C@H]1CCCNC1
Summary of the method: as §1

[5] = compound: NC(=O)c1cnc(N[C@@H]2CCCC[C@@H]2N)nc1Nc1cccc(-n2nccn2)c1
Summary of the method: as §1

[6] = compound: NC1(c2ccc(-c3nc4ccn5c(=O)[nH]nc5c4cc3-c3ccccc3)cc2)CCC1
Summary of the method: as §1

UniProt Q9P0P0, sequence (Q9P0P0 whole entry, looked up): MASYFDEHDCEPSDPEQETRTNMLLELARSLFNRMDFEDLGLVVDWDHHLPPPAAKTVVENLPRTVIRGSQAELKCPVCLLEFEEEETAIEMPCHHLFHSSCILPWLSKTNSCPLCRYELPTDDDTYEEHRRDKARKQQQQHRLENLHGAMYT
UniProt P38159, sequence (P38159 whole entry, looked up): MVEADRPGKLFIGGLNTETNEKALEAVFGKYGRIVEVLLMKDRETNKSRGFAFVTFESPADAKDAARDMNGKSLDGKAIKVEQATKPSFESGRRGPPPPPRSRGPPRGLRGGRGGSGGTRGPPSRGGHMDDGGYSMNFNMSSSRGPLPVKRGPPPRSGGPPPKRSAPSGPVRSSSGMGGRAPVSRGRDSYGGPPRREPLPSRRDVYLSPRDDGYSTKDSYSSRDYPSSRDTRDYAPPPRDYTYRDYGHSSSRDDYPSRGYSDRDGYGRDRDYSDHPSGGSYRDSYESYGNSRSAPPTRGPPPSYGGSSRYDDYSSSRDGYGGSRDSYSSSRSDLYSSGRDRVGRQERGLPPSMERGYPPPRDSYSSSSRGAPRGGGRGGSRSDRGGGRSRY
UniProt Q9UPW6, sequence (Q9UPW6 whole entry, looked up): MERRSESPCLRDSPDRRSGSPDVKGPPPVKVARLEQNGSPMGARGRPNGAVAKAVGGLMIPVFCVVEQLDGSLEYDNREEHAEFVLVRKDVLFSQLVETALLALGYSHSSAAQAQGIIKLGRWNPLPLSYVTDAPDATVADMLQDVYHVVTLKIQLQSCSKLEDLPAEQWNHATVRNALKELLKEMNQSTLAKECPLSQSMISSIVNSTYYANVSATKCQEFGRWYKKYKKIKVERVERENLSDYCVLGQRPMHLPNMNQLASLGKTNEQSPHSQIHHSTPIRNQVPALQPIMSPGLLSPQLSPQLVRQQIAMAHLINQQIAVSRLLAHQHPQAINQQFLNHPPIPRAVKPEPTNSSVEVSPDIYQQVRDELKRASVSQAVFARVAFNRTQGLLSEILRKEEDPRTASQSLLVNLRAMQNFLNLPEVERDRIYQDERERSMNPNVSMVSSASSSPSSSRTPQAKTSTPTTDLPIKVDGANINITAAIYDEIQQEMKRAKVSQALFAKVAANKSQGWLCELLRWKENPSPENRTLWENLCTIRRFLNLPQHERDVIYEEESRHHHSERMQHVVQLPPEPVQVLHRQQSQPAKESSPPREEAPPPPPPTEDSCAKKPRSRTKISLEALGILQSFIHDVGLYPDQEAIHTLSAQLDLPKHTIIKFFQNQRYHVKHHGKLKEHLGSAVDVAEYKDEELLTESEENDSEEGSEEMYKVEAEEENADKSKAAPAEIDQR
UniProt P51159, sequence (P51159 whole entry, looked up): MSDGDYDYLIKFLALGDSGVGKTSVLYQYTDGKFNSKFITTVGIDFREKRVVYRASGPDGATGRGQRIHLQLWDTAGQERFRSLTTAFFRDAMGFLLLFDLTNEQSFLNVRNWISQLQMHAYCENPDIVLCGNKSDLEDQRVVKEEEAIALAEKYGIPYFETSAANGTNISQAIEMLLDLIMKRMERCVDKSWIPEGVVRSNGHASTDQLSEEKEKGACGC
UniProt O75150, sequence (O75150 whole entry, looked up): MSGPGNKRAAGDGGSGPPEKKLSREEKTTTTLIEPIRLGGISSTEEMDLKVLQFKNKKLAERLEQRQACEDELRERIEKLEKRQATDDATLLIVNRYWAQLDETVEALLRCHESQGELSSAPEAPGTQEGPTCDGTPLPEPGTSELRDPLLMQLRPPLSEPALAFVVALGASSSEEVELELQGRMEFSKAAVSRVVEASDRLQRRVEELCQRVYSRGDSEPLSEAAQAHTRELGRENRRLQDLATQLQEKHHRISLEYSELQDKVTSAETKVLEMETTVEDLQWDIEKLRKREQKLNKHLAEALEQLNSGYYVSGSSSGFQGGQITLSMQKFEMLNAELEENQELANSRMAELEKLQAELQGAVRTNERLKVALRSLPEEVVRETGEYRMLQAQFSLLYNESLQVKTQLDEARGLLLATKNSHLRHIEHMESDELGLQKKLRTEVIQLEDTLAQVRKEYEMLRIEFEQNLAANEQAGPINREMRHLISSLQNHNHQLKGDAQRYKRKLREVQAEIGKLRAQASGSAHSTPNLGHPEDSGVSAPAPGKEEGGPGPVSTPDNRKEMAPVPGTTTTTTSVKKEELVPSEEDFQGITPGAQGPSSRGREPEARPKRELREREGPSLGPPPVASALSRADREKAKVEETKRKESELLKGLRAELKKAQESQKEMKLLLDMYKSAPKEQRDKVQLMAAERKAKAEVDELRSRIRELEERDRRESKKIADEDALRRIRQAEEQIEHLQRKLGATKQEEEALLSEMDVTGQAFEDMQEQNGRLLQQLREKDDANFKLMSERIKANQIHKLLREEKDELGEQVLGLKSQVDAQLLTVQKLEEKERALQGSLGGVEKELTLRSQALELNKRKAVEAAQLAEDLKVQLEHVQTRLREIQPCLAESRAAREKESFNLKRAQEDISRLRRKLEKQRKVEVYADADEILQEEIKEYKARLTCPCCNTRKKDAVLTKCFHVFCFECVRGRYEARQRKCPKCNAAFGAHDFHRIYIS
UniProt Q6UVJ0, sequence (Q6UVJ0 whole entry, looked up): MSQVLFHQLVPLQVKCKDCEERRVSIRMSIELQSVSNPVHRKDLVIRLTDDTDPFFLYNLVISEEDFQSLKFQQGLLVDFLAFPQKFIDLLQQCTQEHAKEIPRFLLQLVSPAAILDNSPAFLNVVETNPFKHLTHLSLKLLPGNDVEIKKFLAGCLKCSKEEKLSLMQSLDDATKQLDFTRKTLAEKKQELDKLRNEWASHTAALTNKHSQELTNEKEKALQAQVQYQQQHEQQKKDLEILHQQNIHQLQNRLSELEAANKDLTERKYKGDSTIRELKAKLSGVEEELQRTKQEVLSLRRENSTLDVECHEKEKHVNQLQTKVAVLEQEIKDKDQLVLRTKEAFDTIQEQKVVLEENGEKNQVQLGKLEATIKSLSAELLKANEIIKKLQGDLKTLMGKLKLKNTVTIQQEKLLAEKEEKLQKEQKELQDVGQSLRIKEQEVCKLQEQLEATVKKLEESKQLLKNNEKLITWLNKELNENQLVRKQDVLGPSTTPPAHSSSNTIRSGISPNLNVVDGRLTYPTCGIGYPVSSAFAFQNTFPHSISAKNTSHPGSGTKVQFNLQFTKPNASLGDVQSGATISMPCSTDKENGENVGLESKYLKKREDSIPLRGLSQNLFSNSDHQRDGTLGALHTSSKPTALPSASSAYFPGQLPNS
UniProt Q8IZV5, sequence (Q8IZV5 whole entry, looked up): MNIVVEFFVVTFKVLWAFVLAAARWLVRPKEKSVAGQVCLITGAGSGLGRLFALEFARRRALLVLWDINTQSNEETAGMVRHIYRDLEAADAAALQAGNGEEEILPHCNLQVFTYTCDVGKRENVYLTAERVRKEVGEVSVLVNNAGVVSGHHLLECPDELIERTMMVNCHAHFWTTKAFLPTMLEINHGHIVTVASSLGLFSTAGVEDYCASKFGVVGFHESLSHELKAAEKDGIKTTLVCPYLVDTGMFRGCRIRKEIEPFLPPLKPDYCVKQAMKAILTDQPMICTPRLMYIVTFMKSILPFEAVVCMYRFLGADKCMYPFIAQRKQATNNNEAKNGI
UniProt O15541, sequence (O15541 whole entry, looked up): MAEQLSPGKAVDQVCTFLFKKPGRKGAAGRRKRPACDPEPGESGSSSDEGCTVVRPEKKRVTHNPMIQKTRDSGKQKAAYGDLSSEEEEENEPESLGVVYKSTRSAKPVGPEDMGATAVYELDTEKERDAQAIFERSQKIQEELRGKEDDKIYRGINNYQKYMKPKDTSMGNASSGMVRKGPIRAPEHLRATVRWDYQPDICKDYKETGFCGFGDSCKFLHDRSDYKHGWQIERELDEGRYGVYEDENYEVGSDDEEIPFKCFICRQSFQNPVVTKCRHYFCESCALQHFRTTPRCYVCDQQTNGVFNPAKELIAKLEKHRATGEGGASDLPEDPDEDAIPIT
UniProt Q9BRS2, sequence (Q9BRS2 whole entry, looked up): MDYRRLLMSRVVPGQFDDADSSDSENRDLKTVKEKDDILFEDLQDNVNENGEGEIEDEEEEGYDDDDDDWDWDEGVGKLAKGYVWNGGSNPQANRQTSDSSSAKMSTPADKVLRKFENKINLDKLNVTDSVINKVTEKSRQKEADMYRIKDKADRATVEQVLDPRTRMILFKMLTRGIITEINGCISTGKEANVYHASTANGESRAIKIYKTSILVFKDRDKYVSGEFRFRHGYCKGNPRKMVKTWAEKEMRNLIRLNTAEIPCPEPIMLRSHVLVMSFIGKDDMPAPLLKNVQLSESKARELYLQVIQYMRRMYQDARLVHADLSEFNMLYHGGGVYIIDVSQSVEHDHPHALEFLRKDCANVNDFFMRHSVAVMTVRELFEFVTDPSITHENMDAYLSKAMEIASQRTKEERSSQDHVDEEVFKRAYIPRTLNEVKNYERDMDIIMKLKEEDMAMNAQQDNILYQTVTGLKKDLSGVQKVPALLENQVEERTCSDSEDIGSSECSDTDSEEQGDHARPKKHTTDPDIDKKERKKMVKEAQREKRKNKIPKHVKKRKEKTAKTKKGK
UniProt Q9Y6B6, sequence (Q9Y6B6 whole entry, looked up): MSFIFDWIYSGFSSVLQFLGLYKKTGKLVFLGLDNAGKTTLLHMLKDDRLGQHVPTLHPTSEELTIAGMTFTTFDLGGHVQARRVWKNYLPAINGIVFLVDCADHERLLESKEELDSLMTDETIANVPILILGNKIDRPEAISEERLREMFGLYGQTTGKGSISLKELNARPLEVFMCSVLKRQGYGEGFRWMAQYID
UniProt P53805, sequence (P53805 whole entry, looked up): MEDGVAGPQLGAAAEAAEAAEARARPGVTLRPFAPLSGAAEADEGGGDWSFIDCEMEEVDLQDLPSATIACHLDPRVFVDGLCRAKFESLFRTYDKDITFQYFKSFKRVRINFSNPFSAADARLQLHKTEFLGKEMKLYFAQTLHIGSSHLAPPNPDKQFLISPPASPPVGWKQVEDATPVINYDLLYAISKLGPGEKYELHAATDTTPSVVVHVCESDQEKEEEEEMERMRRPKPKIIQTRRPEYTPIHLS

Target	log2 fold change (nilotinib)	log2 fold change [1]	log2 fold change (dasatinib)	log2 fold change [2]	log2 fold change [3]	log2 fold change (quisinostat)	log2 fold change (tipifarnib)	log2 fold change [4]	log2 fold change [5]	log2 fold change [6]
REEP6 (UniProt Q96HR9)	0.058	0.1	0.204	0.041	0.009	-0.072	0.001	-0.03	0.155	-0.023
RAD17 (UniProt O75943)	-0.027	0.073	-0.064	-0.023	0	-0.032	-0.085	0.038		
RHAG (UniProt Q02094)	0.041	-0.013	-0.029	-0.016	-0.06	-0.142	0.011	0.011	-0.024	-0.002
RARS (UniProt P54136)	0.004	0	-0.074	-0.017	0.038	-0.017	0.006	0.049	0.015	-0.023
RBM42 (UniProt Q9BTD8)	0.102	-0.039	-0.021	0.009	-0.039	-0.033	0.073	-0.022	-0.049	0.004
RNF113A (UniProt O15541)	0.003	-0.004	-0.015	0.007	0.04	0.063	-0.019	-0.068	-0.005	-0.002
RIC1 (UniProt Q4ADV7)	-0.069	0.033	0.001	0.086	0.008	-0.169	0.085	0.097	-0.085	0.002
SAR1B (UniProt Q9Y6B6)	0.202	0.101	0.047	-0.013	-0.038	0.028	-0.217	-0.02	-0.092	-0.016
SASS6 (UniProt Q6UVJ0)	-0.032	0.01	-0.083	0.017	0.008	-0.045	-0.03	0.03	0.044	0.003
RPL37A (UniProt P61513)	0.041	0.011	0.095	0.067	0.032	0.139	0.008	-0.028	-0.013	-0.021
REXO4 (UniProt Q9GZR2)	-0.001	-0.009	-0.008	0.021	0.008	0.013	0.015	0.03	-0.045	0.034
RPS18 (UniProt P62269)	0.004	-0.02	-0.009	-0.039	-0.018	0	0.031	-0.018	0.014	-0.006
RPS6KA5 (UniProt O75582)	-0.037	0.004	-0.006	-0.079	0.065	0.062	0.042	0.073	-0.086	-0.127
RCAN1 (UniProt P53805)	-0.457 (active)	0.008	0.023	-0.055	0.038	-0.217	0.131	0.117	0.088	0.036
RBMX (UniProt P38159)	0.034	-0.079	-0.029	-0.052	-0.007	0.042	0.005	0.014	0.033	-0.021
RDH10 (UniProt Q8IZV5)	-0.004	0.011	0.132	0.026	-0.022	0.05	0.042	-0.002	-0.084	0.073
SAP30 (UniProt O75446)	0.104	-0.464 (active)	-0.063	-0.124	0.012	-0.111	-0.026	0.037	-0.035	
RPS4X (UniProt P62701)	0.01	-0.023	0.025	-0.002	-0.003	0.016	0.01	-0.001	-0.034	0.008
RBM8A (UniProt Q9Y5S9)	-0.005	0.025	0.023	0.004	0.067	0.187	0.051	-0.016	0	0.108
SEC24D isoform 2 (UniProt O94855)	-0.006	-0.016	-0.004	-0.029	0.002	0.01	0.001	-0.012	-0.004	0.006
RCOR3 isoform 3 (UniProt Q9P2K3)	-0.016	-0.028	-0.052	0.038	0.01	0.022	0.011	0.03	0.029	0.014
RNASEH2B (UniProt Q5TBB1)	0.024	0.007	-0.024	-0.001	-0.011	-0.059	-0.009	0.037	0.004	-0.015
RNF40 (UniProt O75150)	-0.022	0.009	-0.012	0.003	0.031	-0.029	0.003	0.031	0.009	-0.012
SATB2 (UniProt Q9UPW6)	-0.08	-0.02	0.041	-0.005	0.013	-0.06	0.009	0.018	0.031	0
RIOK1 (UniProt Q9BRS2)	-0.018	0.06	-0.018	0.072	0.008	-0.007	0.003	-0.012	-0.033	-0.072
RAB27A (UniProt P51159)	-0.018	0.02	0.022	-0.059	0.003	0.037	0.038	-0.024	0.014	0.021
RMC1 (UniProt Q96DM3)	0.027	0.005	0.008	-0.002	0.003	-0.02	-0.057	0.035	-0.007	0.036
RBBP7 isoform 2 (UniProt Q16576)	0.013	-0.019	-0.005	-0.035	0.016	-0.051	0.047	0.01	-0.025	0.035
RAC2 (UniProt P15153)	-0.025	-0.076	-0.068	0.015	-0.093	0.021	0	0.001	0.04	0.017
RNF181 (UniProt Q9P0P0)	0.023	0.027	0.013	0.007	-0.004	-0.027	-0.03	0.006	-0.01	-0.023

From the supplement of paper PMC10849652
